Source: PubChem BioAssay (Tox21)
Values without a mark were called inactive. Results filed as inconclusive are left out. Calls of active or inactive are those of the source. Calls come from the whole dose curve.

Each compound was assayed against Acetylcholinesterase (Homo sapiens) (UniProt P22303) (assay: Acetylcholinesterase (AChE) small molecule antagonists: fluorescence cell-based qHTS assay (AID 1347398; note: nearly all actives have a fitted effect of over 50% in size)). Conditions: SH-SY5Y cells; Potency: AChE activity; outcome: AChE activity; series mostly up to 115 µM; activity change, negative = inhibition: at the top concentration.
How it was run: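 Fluorimetric cell-based assay: intact SH-SY5Y cells, 30 min compound preincubation at 37 C, acetylthiocholine substrate with thiol probe Thiolite Green, 40 min RT development, fluorescence 490/520 nm.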
% is set by controls: 0 for no effect and ±100 for the full control effect.

Sequence of Acetylcholinesterase (Homo sapiens) (P22303 whole entry, looked up): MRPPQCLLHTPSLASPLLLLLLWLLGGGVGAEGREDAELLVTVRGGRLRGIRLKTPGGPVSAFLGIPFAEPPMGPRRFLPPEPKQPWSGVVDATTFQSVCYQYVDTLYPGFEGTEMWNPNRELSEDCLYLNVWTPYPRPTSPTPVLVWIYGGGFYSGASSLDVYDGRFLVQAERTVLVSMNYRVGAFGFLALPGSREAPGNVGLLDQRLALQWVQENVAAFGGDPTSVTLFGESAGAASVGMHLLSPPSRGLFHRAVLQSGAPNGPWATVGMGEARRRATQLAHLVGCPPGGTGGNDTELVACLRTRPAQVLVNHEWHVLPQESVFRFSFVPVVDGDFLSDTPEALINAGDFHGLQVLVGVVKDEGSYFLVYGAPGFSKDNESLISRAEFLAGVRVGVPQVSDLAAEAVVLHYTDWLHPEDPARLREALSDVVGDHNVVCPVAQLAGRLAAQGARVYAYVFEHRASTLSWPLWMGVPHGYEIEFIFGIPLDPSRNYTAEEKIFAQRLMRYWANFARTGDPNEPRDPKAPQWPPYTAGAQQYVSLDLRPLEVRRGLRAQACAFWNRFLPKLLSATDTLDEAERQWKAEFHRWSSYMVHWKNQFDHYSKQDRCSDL

Row | SMILES | Potency | activity change, negative = inhibition
1 | COc1ccc([N+](=O)[O-])cc1N | inactive | 
2 | CCCCCCN |  | 4.8%
3 | CCCCCCCCCOC(=O)CCCCC(=O)OCCCCCCC |  | -0.778%
4 | CCCCN1CCCC[C@H]1C(=O)Nc1c(C)cccc1C |  | -8.37% [at 53.7 µM]
5 | O=C(CCCCCCCCc1cccnc1)N1CCC(C=C(c2ccccc2)c2ccccc2)CC1 |  | -0.627%
6 | CC1CCCNC1 (stereo not given) |  | 1.66%
7 | CCCOCCOCCO |  | 4%
8 | CCCCN(CCCC)C(=S)SSC(=S)N(CCCC)CCCC |  | -19%
9 | C=CC(C)(O)CC/C=C(\C)CC (stereo not given) |  | -0.637%
10 | COc1ccc(CCC(C)=O)cc1 | inactive | 
11 | Nc1nnc(-c2cccc(Cl)c2Cl)c(N)n1 |  | -5.26% [at 53.7 µM]
12 | BrC(Br)C(Br)Br |  | 4.32%
13 | CCc1nc(N)nc(N)c1-c1ccc(Cl)cc1 | inactive | 
14 | C[C@]12CC[C@@H]3c4ccc(O)cc4CC[C@H]3[C@@H]1CC[C@@H]2O | inactive | 
15 | CC(C)CCOC(=O)c1ccccc1 |  | 1.67%
16 | N#Cc1ccc(C(=O)O)cc1 |  | 2.75%
17 | OC[C@@H](O)[C@H](O)[C@H](O)[C@@H](O)CO | inactive | 
18 | c1cc(C(c2ccc(OCC3CO3)cc2)C(c2ccc(OCC3CO3)cc2)c2ccc(OCC3CO3)cc2)ccc1OCC1CO1 (stereo not given) | inactive | 
19 | CC(C)(C)c1cccc(O)c1 |  | -18.4%
20 | Cc1ccc([N+](=O)[O-])c(N)c1 |  | -7.05%

Row | SMILES | Potency | activity change, negative = inhibition
21 | CCCCCC(C)O (stereo not given) |  | -0.342%
22 | CC1=C(C=O)C(C)(C)CCC1 |  | -0.0003%
23 | O=C(/C=C/c1ccc(O)c(O)c1)O[C@@H](C(=O)O)[C@@H](OC(=O)/C=C/c1ccc(O)c(O)c1)C(=O)O |  | -4.82%
24 | C1COCO1 |  | 5.8%
25 | CC1=CC(=C(c2ccc(N)cc2)c2ccc(N)cc2)C=CC1=N |  | -4.07% [at 10.5 µM]
26 | CSc1c(Cl)c(Cl)c(Cl)c(Cl)c1Cl |  | -14%
27 | Nc1ncn([C@@H]2O[C@H](CO)[C@@H](O)[C@H]2O)c(=O)n1 | inactive | 
28 | C=CC(C)(CCC=C(C)C)OC(=O)/C=C/c1ccccc1 (stereo not given) |  | -13.9%
29 | Nc1cccc2c1CN(C1CCC(=O)NC1=O)C2=O (stereo not given) |  | 11.4% [at 53.7 µM]
30 | O=C1c2cccc(O)c2C(=O)c2c(O)cc(CO)cc21 |  | -16.9%
31 | CC(C)(C)CC(C)(C)c1ccccc1O |  | 2.66%
32 | CCOC(=O)NCCC[Si](OCC)(OCC)OCC |  | -2.42%
33 | OCCOCCOCCOCCO | inactive | 
34 | CN=C(NC#N)Nc1ccc(C2=NNC(=O)CC2C)cc1 (stereo not given) |  | 3.06% [at 53.7 µM]
35 | O=C(O)C1=NN(c2ccc(S(=O)(=O)O)cc2)C(=O)C1 | inactive | 
36 | CCCC(=O)Nc1ccc(O)c(C(C)=O)c1 |  | 9.65% [at 53.7 µM]
37 | C=C(C)[C@@H]1CC=C(C)C(=O)C1 |  | -11.1%
38 | Nc1c(CC(=O)O)cccc1C(=O)c1ccc(Br)cc1 |  | 19.6% [at 53.7 µM]
39 | CCN(CCCc1ccccc1)CCCc1ccccc1 |  | -18.9% [at 53.7 µM]
40 | Cc1cc(C)c(C)c(C)c1 |  | 5.77%

What follows are compounds tested against Acetylcholinesterase (Homo sapiens) (UniProt P22303) (assay: Acetylcholinesterase (AChE) small molecule antagonists: enzyme-based qHTS assay with human liver microsomes (AID 1347399; note: nearly all actives have a fitted effect of over 60% in size)). Conditions: Potency: qHTS inhibition; outcome: qHTS inhibition; series mostly up to 115 µM; activity change, negative = inhibition: at the top concentration.
How it was run: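 Recombinant human AChE (50 mU/mL in the enzyme mix) and human liver microsomes (0.25 mg/mL final) were preincubated with compound and NADPH (0.25 mg/mL final) for 30 min at 37 C. Acetylthiocholine/DTNB was then added; thiocholine was read colorimetrically after 10 min at room temperature.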

Row | SMILES | Potency | activity change, negative = inhibition
41 | COc1ccc([N+](=O)[O-])cc1N | inactive | 
42 | CCCCCCN |  | -3.21%
43 | CCCCCCCCCOC(=O)CCCCC(=O)OCCCCCCC |  | -1.05%
44 | CCCCN1CCCC[C@H]1C(=O)Nc1c(C)cccc1C |  | 2.2% [at 53 µM]
45 | O=C(CCCCCCCCc1cccnc1)N1CCC(C=C(c2ccccc2)c2ccccc2)CC1 |  | 1.46%
46 | CC1CCCNC1 (stereo not given) |  | 2.01%
47 | CCCOCCOCCO |  | -0.171%
48 | CCCCN(CCCC)C(=S)SSC(=S)N(CCCC)CCCC |  | -5.66%
49 | C=CC(C)(O)CC/C=C(\C)CC (stereo not given) |  | 0.493%
50 | COc1ccc(CCC(C)=O)cc1 | inactive | 
51 | Nc1nnc(-c2cccc(Cl)c2Cl)c(N)n1 |  | 0.865% [at 53 µM]
52 | BrC(Br)C(Br)Br |  | 0.57%
53 | CCc1nc(N)nc(N)c1-c1ccc(Cl)cc1 | inactive | 
54 | C[C@]12CC[C@@H]3c4ccc(O)cc4CC[C@H]3[C@@H]1CC[C@@H]2O | inactive | 
55 | CC(C)CCOC(=O)c1ccccc1 |  | -0.585%
56 | N#Cc1ccc(C(=O)O)cc1 |  | 1.91%
57 | OC[C@@H](O)[C@H](O)[C@H](O)[C@@H](O)CO | inactive | 
58 | c1cc(C(c2ccc(OCC3CO3)cc2)C(c2ccc(OCC3CO3)cc2)c2ccc(OCC3CO3)cc2)ccc1OCC1CO1 (stereo not given) | inactive | 
59 | CC(C)(C)c1cccc(O)c1 |  | 0.382%
60 | Cc1ccc([N+](=O)[O-])c(N)c1 |  | 9.07%

Row | SMILES | Potency | activity change, negative = inhibition
61 | CCCCCC(C)O (stereo not given) |  | -2.92%
62 | CC1=C(C=O)C(C)(C)CCC1 |  | -1.93%
63 | O=C(/C=C/c1ccc(O)c(O)c1)O[C@@H](C(=O)O)[C@@H](OC(=O)/C=C/c1ccc(O)c(O)c1)C(=O)O |  | 2.4%
64 | C1COCO1 |  | -0.223%
65 | CC1=CC(=C(c2ccc(N)cc2)c2ccc(N)cc2)C=CC1=N |  | 0.485% [at 10.5 µM]
66 | CSc1c(Cl)c(Cl)c(Cl)c(Cl)c1Cl |  | -0.193%
67 | Nc1ncn([C@@H]2O[C@H](CO)[C@@H](O)[C@H]2O)c(=O)n1 | inactive | 
68 | C=CC(C)(CCC=C(C)C)OC(=O)/C=C/c1ccccc1 (stereo not given) |  | -1.35%
69 | Nc1cccc2c1CN(C1CCC(=O)NC1=O)C2=O (stereo not given) |  | 2.69% [at 53 µM]
70 | O=C1c2cccc(O)c2C(=O)c2c(O)cc(CO)cc21 |  | -4.13%
71 | CC(C)(C)CC(C)(C)c1ccccc1O |  | 0.0601%
72 | CCOC(=O)NCCC[Si](OCC)(OCC)OCC |  | -0.167%
73 | OCCOCCOCCOCCO | inactive | 
74 | CN=C(NC#N)Nc1ccc(C2=NNC(=O)CC2C)cc1 (stereo not given) |  | -1.3% [at 53 µM]
75 | O=C(O)C1=NN(c2ccc(S(=O)(=O)O)cc2)C(=O)C1 | inactive | 
76 | CCCC(=O)Nc1ccc(O)c(C(C)=O)c1 |  | 1.18% [at 53 µM]
77 | C=C(C)[C@@H]1CC=C(C)C(=O)C1 |  | -3.2%
78 | Nc1c(CC(=O)O)cccc1C(=O)c1ccc(Br)cc1 |  | 5.29% [at 53 µM]
79 | CCN(CCCc1ccccc1)CCCc1ccccc1 |  | -2.35% [at 53 µM]
80 | Cc1cc(C)c(C)c(C)c1 |  | 0.0702%
